Measurements published in PubChem BioAssay (NCATS).
Results filed as inconclusive are left out. Calls of active or inactive are those of the source. Unless noted, calls come from the whole dose curve; as a rule, active = well fitted curve in either direction with a large enough effect (not every such curve was filed as active); inconclusive = small, poorly fitted or top-dose-only effect, or another doubt; inactive = flat fitted curve, though single readings scatter.

What was measured:
[1] = biological target: Lysosomal acid glucosylceramidase (Homo sapiens) (UniProt P04062); assay: Glucocerebrosidase-p2 (AID 348; in the data active = potency below about 10 µM; note: potency is the fitted concentration of half-maximal effect); conditions: purified GBA, blue fluorogenic substrate, 40 min
In short: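 Compounds titrated from 0.6 nM upwards against 0.2 nM enzyme in pH 5.9 citric acid/KH2PO4, taurocholate, tween-20; blue fluorogenic substrate 80 uM, 40 min room temperature, stopped and read Ex 365/Em 440 for AC50.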

[2] = AP1 Signaling Pathway (AID 357); conditions: ME-180 AP-1-bla reporter, EGF-induced, beta-lactamase ratio, 5 h; at 7.69 µM (top of the series) unless noted;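 note: ME-180 reporter cells stimulated with EGF at its EC50 level; % is set by controls: 0 for no effect and ±100 for the full control effect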
In short: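 A ratiometric CCF4 readout (405 nm excitation; 460 and 530 nm emission) quantified AP-1-driven beta-lactamase in ME-180 cells after 5 h with compound and EC50 EGF; AC50 values were derived for activators and inhibitors.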

[3] = NFAT Signaling Pathway (AID 444); conditions: Jurkat NFAT-bla M1, carbachol, beta-lactamase ratio, 5 h; at 7.69 µM (top of the series) unless noted;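 note: carbachol stimulus at about its EC50 of 1 µM final; % is set by controls: 0 for no effect and ±100 for the full control effect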
In short: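 Read-out: CCF4 FRET ratio (460 nm/530 nm) after 1 h RT dye loading, used for %activity and AC50 from titration series. Cells: Jurkat NFAT-β-lactamase/M1 line, treated with compound plus 1 uM carbachol for 5 h, 37 °C.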

[4] = Stat Signaling Pathway (AID 446); conditions: ME-180 SIE beta-lactamase reporter, IL-6 stimulated, 5 h; at 7.69 µM (top of the series) unless noted;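 note: ME-180 cervical cancer cells given 40 pM IL-6 alongside compound; SIE-controlled beta-lactamase reporter measured as 460/530 nm FRET emission ratio; % is set by controls: 0 for no effect and ±100 for the full control effect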
In short: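 Screening format detects activators and inhibitors alike: ME-180 SIE-bla cells stimulated at 40 pM IL-6 for 5 hrs with compound, then dual-emission beta-lactamase read at 405 nm excitation.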

[5] = biological target: Glucocorticoid receptor (Homo sapiens) (UniProt P04150); assay: GR-EFC Redistribution (AID 451; calls by dose curve; note: potency is the fitted concentration of half-maximal effect); conditions: CHO-K1 GR-EFC translocation, beta-gal luminescence, 2 h
In short: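 Translocation of GR-ED fusion to nuclear EA restores b-gal, read by luminescence after 1 h room-temperature detection. Engineered CHO-K1 biosensor cells, 1,000/well, exposed 2 h at 37 C to titrations up to 46 uM final.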

[6] = biological target: Mitogen-activated protein kinase 10 (Mus musculus) (UniProt Q61831); assay: JNK3 AlphaScreen Assay (AID 530); conditions: JNK3 lysate, c-Jun phosphorylation; series mostly up to 57.1 µM;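 note: kinase came from lysate of stimulated human HepG2 cells; signal reports phosphorylation of biotinylated GST-cJun 1-79 at Ser73 with 10 µM ATP; % is set by controls: 0 for no effect and ±100 for the full control effect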
In short: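 Compound titrations were preincubated 15 minutes at room temperature with substrate, antibody and pre-activated JNK3-containing HepG2 lysate. Reactions were started with 10 uM ATP and stopped with EDTA-containing bead buffer for AlphaScreen detection.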

[7] = biological target: 3',5'-cyclic-AMP phosphodiesterase 4B (Homo sapiens) (UniProt Q07343); assay: qHTS Assay for Inhibitors of PDE-IV (AID 607; active = well fitted activation curve with a large enough effect in the main read-out, with a control signal flat, not every such curve was filed as active; note: % of control where 0% means no effect); conditions: HEK293 ACTOne CNG channel cells, membrane potential fluorescence; series mostly up to 22.9 µM
In short: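 The readout is membrane depolarisation from a cAMP-sensing CNG channel, detected with a potential dye at ex 535/em 590. Cells were HEK293-derived (endogenous PDE-IV) at 1000 cells/well, titrated up to 22.9 uM final.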

[8] = biological target: Cytochrome P450 3A4 (Homo sapiens) (UniProt P08684); assay: qHTS Assay for Activators of Cytochrome P450 3A4 (AID 885; active = well fitted curve in the direction sought with a large enough effect; an effect the other way counts as inactive or inconclusive; note: nearly all actives have a fitted effect of over 65% in size); conditions: recombinant CYP3A4, Luciferin-PPXE luminescence, 60 min; series mostly up to 57.1 µM
In short: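 Steps: enzyme/substrate mix dispensed; compound added, 10 min RT; NADPH regeneration solution added, 60 min RT; luciferin detection buffer stops reaction; 20 min later luminescence measured.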

[9] = qHTS Assay for Lipid Storage Modulators (AID 1519; calls by dose curve); conditions: Drosophila S3 cells, BODIPY lipid droplet/cell ratio, laser cytometry, cells loaded with oleic acid; for activity change, negative = inhibition: at 57.5 µM (top of the series)
In short: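 Cells seeded at 5,000 per well were treated with compounds over a concentration series and loaded with oleic acid (400 uM, as added). Lipid droplet fluorescence (488 nm excitation, 500-530 nm channel) was read by laser-scanning cytometry and normalized to 20 uM Triacsin C.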

[10] = Primary qHTS for small molecule stabilizers of the endoplasmic reticulum resident proteome: Secreted ER Calcium Modulated Protein (SERCaMP) assay (AID 1508630; active = well fitted curve in the direction sought with a large enough effect; an effect the other way counts as inactive or inconclusive; note: % is set by controls: 0 for no effect and ±100 for the full control effect); conditions: SH-SY5Y GLuc-SERCaMP (Gaussia luciferase released on ER calcium loss) secretion, thapsigargin, luminescence; series mostly up to 38.4 µM
In short: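 GLuc-SERCaMP-expressing SH-SY5Y cells, pretreated 16 h with compound, are challenged with thapsigargin to empty ER calcium stores; after 4 h, coelenterazine is added directly to the medium and luminescence is imaged.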

[11] = biological target: Glucocorticoid receptor (Homo sapiens) (UniProt P04150); assay: GR-GFP Redistribution (AID 450;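 active = compounds whose dose series gives a full or clear partial fitted curve of increased nuclear translocation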; note: potency is the fitted concentration of half-maximal effect); conditions: U2OS GR-GFP nuclear translocation, laser cytometry, 2 h
[12] = Confirmation and Secondary Assay for Modulators of Hemoglobin Beta Chain Splicing at IVS2 654 locus (AID 910; active = well fitted curve in the direction sought with a large enough effect; an effect the other way counts as inactive or inconclusive;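 note: HeLa cells stably carrying EGFP split by mutant beta-globin IVS2-654 intron; per-well total GFP intensity by laser scanning cytometry after 2-day treatment; % of control where 0% means no effect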); conditions: HeLa EGFP-654 splicing reporter, GFP fluorescence, 48 h; series mostly up to 38.3 µM
In short: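 Readout: per-well total peak green fluorescence (488 nm ex, 500–520 nm em) from objects 5–250 µm, reflecting correct splicing of an EGFP-654 reporter. Compounds were applied for 2 days at 37 °C to overnight-plated HeLa EGFP-654 cells; controls were DMSO and 500 nM IVS2-654 PNA.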

[13] = Confirmation and Secondary Assay for Modulators of Hemoglobin Beta Chain Splicing at IVS2 705 locus (AID 930; active = well fitted curve in the direction sought with a large enough effect; an effect the other way counts as inactive or inconclusive;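 note: HeLa cells stably expressing the EGFP-705 splicing reporter; GFP fluorescence per well restored by corrected splicing of the IVS2-705 intron in EGFP; % of control where 0% means no effect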); conditions: HeLa EGFP-705 splicing reporter, GFP fluorescence, 48 h; series mostly up to 38.3 µM
In short: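 HeLa EGFP-705 reporter; 500 cells/well, o/n 37C 5% CO2; cpd 2 d; 488 ex/500-520 em laser scan; total peak GFP intensity/well. Ref: 500 nM […] antisense PNA.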

[14] = biological target: Ubiquitin carboxyl-terminal hydrolase 1 (Homo sapiens) (UniProt O94782); assay: Inhibitors of USP1/UAF1: Pilot qHTS (AID 504865; active = well fitted curve in the direction sought with a large enough effect; an effect the other way counts as inactive or inconclusive;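 note: rhodamine fluorescence freed from ubiquitin-rhodamine substrate followed over time; top concentration of the series differs between compounds; % is set by controls: 0 for no effect and ±100 for the full control effect; nearly all actives have a fitted effect of over 35% in size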); conditions: purified USP1/UAF1, Ub-rhodamine cleavage fluorescence; series mostly up to 54.9 µM
In short: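 Deubiquitinase activity followed as kinetic rhodamine fluorescence release from 150 nM Ub-Rho. 1 nM USP1/UAF1 with compound, after 15 min room-temperature preincubation, in HEPES pH 7.8 buffer containing TCEP, EDTA, BSA and Tween-20.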

[15] = measured here: cell count channel max response
[16] = measured here: lipid channel max response

Chain of Glucocorticoid receptor (Homo sapiens) (P04150 whole entry, looked up, the tested form may be a part): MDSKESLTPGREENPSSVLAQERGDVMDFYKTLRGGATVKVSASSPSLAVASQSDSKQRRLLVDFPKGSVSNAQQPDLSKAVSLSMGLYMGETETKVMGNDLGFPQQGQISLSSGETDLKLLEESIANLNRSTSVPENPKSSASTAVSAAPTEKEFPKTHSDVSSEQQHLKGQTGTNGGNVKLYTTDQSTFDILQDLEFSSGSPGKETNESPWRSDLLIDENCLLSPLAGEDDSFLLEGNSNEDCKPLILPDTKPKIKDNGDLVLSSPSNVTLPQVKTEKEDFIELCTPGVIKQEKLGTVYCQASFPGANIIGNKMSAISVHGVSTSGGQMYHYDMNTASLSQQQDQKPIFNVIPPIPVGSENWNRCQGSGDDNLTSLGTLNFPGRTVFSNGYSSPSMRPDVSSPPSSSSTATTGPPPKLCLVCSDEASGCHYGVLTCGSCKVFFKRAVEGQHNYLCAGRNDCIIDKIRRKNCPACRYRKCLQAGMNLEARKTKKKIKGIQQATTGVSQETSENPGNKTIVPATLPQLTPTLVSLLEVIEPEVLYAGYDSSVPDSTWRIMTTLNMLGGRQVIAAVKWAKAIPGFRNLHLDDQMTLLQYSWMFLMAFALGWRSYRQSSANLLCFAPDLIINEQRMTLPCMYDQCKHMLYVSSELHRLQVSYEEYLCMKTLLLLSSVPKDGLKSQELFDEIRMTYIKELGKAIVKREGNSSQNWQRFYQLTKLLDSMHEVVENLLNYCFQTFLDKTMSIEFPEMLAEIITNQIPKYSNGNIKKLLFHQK
Chain of Lysosomal acid glucosylceramidase (Homo sapiens) (P04062 whole entry, looked up): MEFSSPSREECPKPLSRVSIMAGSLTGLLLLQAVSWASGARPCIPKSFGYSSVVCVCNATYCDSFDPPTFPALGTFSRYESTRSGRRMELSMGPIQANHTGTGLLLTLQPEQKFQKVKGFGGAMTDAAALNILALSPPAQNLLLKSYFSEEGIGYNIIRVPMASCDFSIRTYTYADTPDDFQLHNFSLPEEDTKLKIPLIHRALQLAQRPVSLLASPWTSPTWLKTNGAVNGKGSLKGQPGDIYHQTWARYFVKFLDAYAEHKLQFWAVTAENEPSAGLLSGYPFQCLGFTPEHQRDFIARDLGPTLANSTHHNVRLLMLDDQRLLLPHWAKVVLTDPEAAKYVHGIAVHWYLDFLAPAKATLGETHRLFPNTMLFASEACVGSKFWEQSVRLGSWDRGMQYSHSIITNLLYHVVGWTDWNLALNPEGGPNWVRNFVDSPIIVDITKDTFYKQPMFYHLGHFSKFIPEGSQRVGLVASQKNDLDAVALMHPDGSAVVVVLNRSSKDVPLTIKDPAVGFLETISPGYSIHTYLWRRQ
Chain of 3',5'-cyclic-AMP phosphodiesterase 4B (Homo sapiens) (Q07343 whole entry, looked up): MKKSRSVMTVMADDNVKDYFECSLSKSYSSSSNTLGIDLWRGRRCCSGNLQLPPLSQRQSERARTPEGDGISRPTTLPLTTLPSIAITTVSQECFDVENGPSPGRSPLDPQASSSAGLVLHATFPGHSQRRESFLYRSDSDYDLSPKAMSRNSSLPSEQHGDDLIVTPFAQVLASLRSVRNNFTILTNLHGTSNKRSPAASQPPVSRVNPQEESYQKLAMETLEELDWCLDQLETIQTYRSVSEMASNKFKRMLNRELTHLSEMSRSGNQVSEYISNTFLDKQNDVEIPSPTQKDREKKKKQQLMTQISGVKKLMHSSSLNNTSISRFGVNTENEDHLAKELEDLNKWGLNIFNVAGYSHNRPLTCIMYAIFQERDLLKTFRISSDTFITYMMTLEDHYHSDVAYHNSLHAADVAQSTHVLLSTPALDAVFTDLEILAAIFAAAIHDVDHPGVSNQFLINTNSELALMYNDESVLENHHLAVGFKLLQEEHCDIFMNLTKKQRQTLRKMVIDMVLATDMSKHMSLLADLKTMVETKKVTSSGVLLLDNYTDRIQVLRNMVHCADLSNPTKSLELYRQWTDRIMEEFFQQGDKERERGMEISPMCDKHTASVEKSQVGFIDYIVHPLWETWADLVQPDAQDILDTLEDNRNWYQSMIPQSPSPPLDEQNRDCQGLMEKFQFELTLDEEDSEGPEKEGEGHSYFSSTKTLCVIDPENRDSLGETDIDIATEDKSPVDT
Chain of Cytochrome P450 3A4 (Homo sapiens) (P08684 whole entry, looked up): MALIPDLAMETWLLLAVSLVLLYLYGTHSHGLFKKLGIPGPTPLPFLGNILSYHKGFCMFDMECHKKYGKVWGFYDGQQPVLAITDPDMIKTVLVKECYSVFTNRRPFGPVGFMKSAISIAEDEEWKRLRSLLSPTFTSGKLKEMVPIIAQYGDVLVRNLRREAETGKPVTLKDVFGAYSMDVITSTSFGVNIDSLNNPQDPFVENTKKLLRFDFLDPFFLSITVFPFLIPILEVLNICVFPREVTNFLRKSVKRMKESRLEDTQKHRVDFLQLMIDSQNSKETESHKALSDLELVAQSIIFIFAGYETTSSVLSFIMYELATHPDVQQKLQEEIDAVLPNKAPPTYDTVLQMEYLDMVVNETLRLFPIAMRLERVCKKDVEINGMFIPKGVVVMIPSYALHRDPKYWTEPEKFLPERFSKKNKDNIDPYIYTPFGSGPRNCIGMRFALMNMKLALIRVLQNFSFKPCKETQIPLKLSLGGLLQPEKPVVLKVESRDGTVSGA
Chain of Ubiquitin carboxyl-terminal hydrolase 1 (Homo sapiens) (O94782 whole entry, looked up): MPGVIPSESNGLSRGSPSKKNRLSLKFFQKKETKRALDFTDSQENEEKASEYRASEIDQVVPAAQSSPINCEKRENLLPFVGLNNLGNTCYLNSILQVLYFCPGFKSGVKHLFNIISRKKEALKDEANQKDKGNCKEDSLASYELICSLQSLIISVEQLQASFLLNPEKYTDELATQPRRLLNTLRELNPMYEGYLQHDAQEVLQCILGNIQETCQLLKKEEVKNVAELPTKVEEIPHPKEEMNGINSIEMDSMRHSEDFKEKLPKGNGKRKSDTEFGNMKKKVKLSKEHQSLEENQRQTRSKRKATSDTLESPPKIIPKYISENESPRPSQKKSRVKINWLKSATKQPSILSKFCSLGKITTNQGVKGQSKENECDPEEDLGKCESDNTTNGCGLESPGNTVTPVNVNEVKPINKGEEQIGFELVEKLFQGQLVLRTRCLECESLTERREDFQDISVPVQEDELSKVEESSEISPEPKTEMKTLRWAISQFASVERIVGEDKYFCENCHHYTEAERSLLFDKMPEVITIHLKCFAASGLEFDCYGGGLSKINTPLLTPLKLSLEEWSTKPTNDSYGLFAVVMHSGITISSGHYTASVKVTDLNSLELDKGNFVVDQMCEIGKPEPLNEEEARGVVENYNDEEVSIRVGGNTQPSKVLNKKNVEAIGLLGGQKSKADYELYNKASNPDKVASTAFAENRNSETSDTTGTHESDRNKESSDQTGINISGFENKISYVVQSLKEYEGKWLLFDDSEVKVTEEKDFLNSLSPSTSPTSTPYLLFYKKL

COCC(=O)N1CCC2(CCCN(c3ccccc3)C2)CC1
4.96%: max response [9, 15]
6.05%: max response [9, 16]
inactive: Potency [1] > 11.4 µM | activity change, negative = inhibition [2] 4.54% | activity change, negative = inhibition [3] -7.94% | activity, negative = inhibition [4] -0.962% | Potency [5] > 46 µM | Potency [6] | Potency [7] | Potency [8] | activity change, negative = inhibition [9] 0.354% | outcome [10]

Cc1cccc(CNc2cc(-c3cccnc3)ncn2)c1
-22.1%: max response [9, 16]
-10.4%: max response [9, 15]
inactive: Potency [1] > 11.4 µM | activity change, negative = inhibition [2] -15.4% | activity change, negative = inhibition [3] -0.57% | Potency [11] > 46 µM | Potency [5] > 46 µM | Potency [6] | Potency [7] | Potency [12] | outcome [13] | activity change, negative = inhibition [9] -14.1% | Potency [14] | outcome [10]

COc1ccc(C(=O)N2CCC[C@@]3(CCN(c4ncccn4)C3)C2)cc1
12.1%: max response [9, 16]
3.46%: max response [9, 15]
inactive: Potency [1] > 11.4 µM | activity change, negative = inhibition [2] -20.4% | activity change, negative = inhibition [3] 4.77% | activity, negative = inhibition [4] 1.38% | Potency [5] > 46 µM | Potency [6] | Potency [7] | activity change, negative = inhibition [9] 4.06% | outcome [10]

O=C(c1csnn1)N1CCC2(CC1)CCN(c1cccc(-c3ccccc3)c1)CC2
inactive: Potency [1] > 11.4 µM | activity change, negative = inhibition [2] -21.7% | activity change, negative = inhibition [3] 22.2% | activity, negative = inhibition [4] -14.3% | Potency [5] > 46 µM | Potency [7] | activity change, negative = inhibition [9] -6.94% | outcome [10]
3.45%: max response [9, 16]
9.03%: max response [9, 15]

COCC(=O)N1CCC[C@@]2(CCN(c3ccncc3)C2)C1
-0.218%: max response [9, 15]
3.63%: max response [9, 16]
inactive: Potency [1] > 11.4 µM | activity change, negative = inhibition [2] -10.7% | activity, negative = inhibition [4] 5.19% | Potency [5] > 46 µM | Potency [6] | Potency [7] | activity change, negative = inhibition [9] 1.37% | outcome [10]

COCC(=O)N1CCC2(CC1)CN(c1cccc(-c3ccccc3)c1)C2
0.928%: max response [9, 16]
-3.81%: max response [9, 15]
inactive: Potency [1] > 11.4 µM | activity change, negative = inhibition [2] -29.8% | activity change, negative = inhibition [3] 19.3% | Potency [5] > 46 µM | Potency [6] | Potency [7] | activity change, negative = inhibition [9] 3.02% | outcome [10]

Cn1cccc1C(=O)N1CCC[C@@]2(CCN(C(=O)Nc3cccc(C#N)c3)C2)C1
inactive: Potency [1] > 11.4 µM | activity change, negative = inhibition [2] -6.67% | activity change, negative = inhibition [3] 10.5% | Potency [5] > 46 µM | Potency [6] | Potency [7] | Potency [8] | activity change, negative = inhibition [9] 5.85% | outcome [10]
14.3%: max response [9, 15]
24.9%: max response [9, 16]
